DAX1 inh-1: DAX1 (NR0B1) inhibitors on StAR promoter, primary screen, cell-based, luminescence, SF-1 (NR5A1), full-length DAX-1. HEK293T StAR-luciferase reporter, SF-1/DAX-1 repression relief. inhibition, % at 6.8 µM. 1.1% of 370,000 active. AID 652010, 2013;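 active = inhibition above the mean over all tested compounds plus 3 SD, cut at about 3.6% in these data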;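 note: 0% = DAX-1 cells with DMSO and 100% = cells lacking DAX-1 with DMSO; higher inhibition means more luminescence from relief of DAX-1 repression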
hcDAF12 agonist: H. contortus DAF-12 nuclear receptor activators, primary screen, cell-based, luminescence, HEK293, lit1-tk-luc reporter; activation, % at 6.8 µM; HEK293 hcDAF-12 lit1-tk-luc reporter; 0% DMSO, 100% Δ7-dafachronic acid; 1.4% of 370,000 active;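 active = activation above the mean of all tested compounds plus 3 SD, cut at about 5.5% in these data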;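 note: 100% = response to 3 µM Δ7-dafachronic acid high control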
hgDAF12 agonist: H. glycines DAF-12 receptor agonists, primary screen, cell-based, luminescence, HEK293, GAL4 fusion, UAS-luciferase; HEK293 GAL4-hgDAF12 UAS-luciferase reporter, agonist luminescence; normalized to butyrate control; activation, % at 6.8 µM; 1.8% of 370,000 active;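 active = activation above a cutoff set at the mean of all screened compounds plus 3 SD, cut at about 10% in these data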;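 note: 0% = DMSO wells and 100% = sodium butyrate wells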
SMARCA2 act: SMARCA2 (BRM) function activators, primary screen, cell-based, luminescence, high throughput | MG213 cells, MMTV-luciferase reporter, dexamethasone, overnight | activation, % at 9.1 µM | 1% of 370,000 active; in the data active = activation above about 7.8%;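 note: 0% = vehicle wells and 100% = reference activator wells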
DAX1 inh-2: DAX1 (NR0B1) inhibitors, primary screen, cell-based, HEK293, Gal4-DAX1, luciferase luminescence. inhibition, % at 6.75 µM. Nuclear receptor subfamily 0 group B member 1 (Homo sapiens), P51843. 0.99% of 340,000 active. HEK293 Gal4-DAX1 luciferase reporter. AID 504766, 2011;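 active = inhibition above the mean over all tested compounds plus 3 SD, cut at about 4.2% in these data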;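 note: 0% = DAX1-transfected cells with DMSO and 100% = empty-vector control cells with DMSO; inhibition shows as a rise in luminescence from relieved DAX1 repression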
Target sequence (P51843 207-470 limits assumed): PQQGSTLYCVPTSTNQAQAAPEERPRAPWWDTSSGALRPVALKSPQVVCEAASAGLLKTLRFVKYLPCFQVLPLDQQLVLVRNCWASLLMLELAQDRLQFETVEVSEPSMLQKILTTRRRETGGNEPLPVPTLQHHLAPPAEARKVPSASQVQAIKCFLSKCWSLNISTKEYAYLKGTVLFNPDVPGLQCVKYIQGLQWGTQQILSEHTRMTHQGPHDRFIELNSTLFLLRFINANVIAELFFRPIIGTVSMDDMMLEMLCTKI
ssDAF12 agonist: S. stercoralis DAF-12 nuclear receptor activators, primary screen, cell-based, luminescence, HEK293, GRIP1 co-expression, lit1-tk-luc; Nuclear hormone receptor DAF-12 (Strongyloides stercoralis); HEK293 ssDAF-12/GRIP1 lit1-tk-luc reporter; % of 3 µM dafachronic acid response; activation, % at 6.8 µM; 1% of 370,000 active; AID 652126, 2013;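 active = activation above the mean over all tested compounds plus 3 SD, cut at about 0.9% in these data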;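 note: 0% = DMSO-only wells and 100% = 3 µM delta7-dafachronic acid wells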
The depositor's hits bear a star; nt = no result shown. An excerpt weighted towards active compounds, which were near 4.8% of everything screened.

SMILES	DAX1 inh-1	hcDAF12 agonist	hgDAF12 agonist	SMARCA2 act	DAX1 inh-2	ssDAF12 agonist
Cc1ccc(S(=O)(=O)N2CCCC2C(=O)N2CCc3ccccc3C2)cc1 (stereo unspecified)	0.3	0.2	-2.7	6.1	nt	-1.5
O=[N+]([O-])c1cccc2ccc(/C=C/c3ccc(Cl)cc3)nc12	0.6	4.2	6.3	1.9	0.0	0.4
O=[N+]([O-])c1ccc(/C=N/NC(=S)Nc2ccccc2C(F)(F)F)o1	-1.2	0.3	-0.8	-1.2	4.2*	-0.6
O=C(CN1C(=O)C2CCCCN2C(=O)c2ccccc21)N1CCCC1 (stereo unspecified)	-1.0	-1.0	-1.4	-5.7	nt	-1.1
CCCNC(=O)CCn1nc(-c2ccc(Cl)cc2)c2ccccc2c1=O	0.1	-1.6	4.4	-2.3	5.4*	-2.0
CC(=O)N(CCCN(C)C)CCC(C)CCC=C(C)C (stereo unspecified)	0.9	-0.8	-2.8	-0.8	-0.4	1.1*
O=S1(=O)N=C(N/N=C/c2cccs2)c2ccccc21	-0.2	-1.2	1.3	-0.5	4.5*	-1.1
O=c1[nH]c2ccccc2nc1Cc1ccccc1	0.4	1.8	-2.1	-0.4	-0.6	-1.6
Cc1ccc(C(=O)Nc2ccc(Cl)cn2)cc1	1.8	2.9	12.2*	0.8	-1.6	0.4
COC(=O)C1CN(C2CC2)CCS(=O)(=O)N1Cc1cn(Cc2ccc(F)cc2)nn1 (stereo unspecified)	0.0	-0.7	3.2	-1.0	nt	-1.2
Cc1cc(/C=C(\C#N)C(=O)OCC(=O)Nc2ccc(OC(F)F)cc2)c(C)n1CC(C)C	4.0*	-0.4	7.8	-0.1	3.9	-0.7
CCOC(=O)c1c(N)sc(C(=O)OCCOC)c1C	0.5	0.0	6.4	0.4	1.1	-1.4
c1ccc(-c2cn3nc(-c4ccccc4)sc3n2)cc1	nt	nt	nt	nt	5.6*	nt
COCc1cc(N2CCNC[C@@H]2C)ccc1N1CCN(Cc2ccccc2)[C@H](C)C1	0.1	-0.9	0.4	2.0	nt	-1.5
C/C=C(/CCC1NCCc2c1[nH]c1ccccc21)[Si](C)(C)C (stereo unspecified)	-0.2	3.9	2.9	3.7	0.0	1.3*
CC(=O)Nc1cc2c(cc1Cl)-c1ccccc1C2O (stereo unspecified)	-0.6	5.9*	2.9	-0.3	1.6	-0.1
O=Cc1ccc([B-](F)(F)F)o1	-1.2	-0.4	2.7	-2.2	nt	-0.8
O=C(Nc1ccc(CN2CCOCC2)cc1)c1ccc2ccccc2c1	2.3	1.9	13.0*	2.0	0.4	-0.5
COc1cccc(-c2cc(C(=O)Nc3cccc(O)c3)no2)c1	3.5	5.4	10.7*	3.7	-1.6	-0.2
COC(=O)c1c(C)oc(C)c1S(=O)(=O)N1CCCC1	0.0	-0.8	-1.2	-0.2	4.4*	-1.4
O=C1CSC(c2cccnc2)N1CC1CC1 (stereo unspecified)	-0.6	0.2	1.4	-1.4	4.8*	-0.2
CCCCOc1ccc(C(=O)NC2CCCCN(Cc3cccc(C(F)(F)F)c3)C2=O)cc1 (stereo unspecified)	-3.8	-5.8	2.7	-4.8	nt	-1.8
O=[N+]([O-])c1cccc(NC(=S)N2CCc3ccccc3C2)c1	0.8	1.1	2.6	0.2	0.7	-0.8
COc1cc(OC)c(-c2nc3ccccc3s2)cc1OC	-1.2	3.0	-0.5	-1.6	0.2	-0.3
C=CCSc1nnc2nc3[nH]c4c(C)cccc4c3nn12	0.5	3.8	6.0	4.2	1.1	0.9*
CCOC(=O)c1cccc(NC(=O)c2cc3ccccc3o2)c1	1.5	1.5	11.0*	5.1	-2.6	-1.0

High-throughput results deposited in PubChem BioAssay by The Scripps Research Institute Molecular Screening Center.
